Assay [1] can be described thus: ATG_TAL_CIS: Attagene CIS-FACTORIAL HepG2 Assay for human TAL Basal Promoter (AID 2282966).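 Further: background control endpoint measuring basal TAL promoter reporter mRNA not a specific factor.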 The conditions noted are these: HepG2 Attagene cis-factorial TAL promoter reporter; actives raise or lower the signal. An outline of the steps: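 Basal-promoter background-control endpoint from a multiplexed HepG2 reporter panel. Cells were exposed 24 h, then reporter mRNA was read by RT-PCR/CE fluorescence and fitted in both directions relative to DMSO.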

The nature of assay [2]: ATG_TGFb_CIS: Attagene CIS-FACTORIAL HepG2 Assay for human Transforming Growth Factor (TGF) (AID 2282967). The conditions noted are these: HepG2 Attagene CIS TGFb reporter, mRNA transcription; actives raise or lower the signal. The procedure, abridged: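 Transient MRTU transfection of HepG2 (FuGene 6). Dose 24 h. TriZol RNA, oligo(dT) RT, PCR, 6-FAM primer extension, HpaI cut, CE. Bidirectional fit, DMSO = baseline.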

A short description of assay [3]: ATG_VDRE_CIS: Attagene CIS-FACTORIAL HepG2 Assay for human Vitamin D Receptor Element (VDRE) (AID 2282968). The note with it: HepG2 VDRE cis-reporter transcription, actives raise or lower the signal. The procedure, abridged:
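Compounds were applied for 24 h to HepG2 cells transfected with promoter-regulated reporter units. Total RNA was reverse-transcribed, and reporter amplicons were fluorescently labelled and sized by capillary electrophoresis.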

The nature of assay [4]: ATG_M_19_TRANS: Attagene TRANS-FACTORIAL HepG2 Assay for M19 Transcription Factor (Internal Marker) (AID 2282974; active means hit-call score of the fitted dose curve at least 0.9, where 1 is the maximum). The note with it: HepG2 Attagene TRANS-FACTORIAL M19 internal marker reporter. An outline of the steps:
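After transfection of HepG2 with GAL4-UAS-driven reporter constructs, cells are dosed for 24 h. Total RNA is reverse-transcribed, reporter sequences PCR-amplified and labelled, then HpaI-digested and sized by capillary electrophoresis.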

The nature of assay [5]: ATG_GAL4_TRANS: Attagene TRANS-FACTORIAL HepG2 Assay for GAL4 (Internal Marker) (AID 2282976; active means hit-call score of the fitted dose curve at least 0.9, where 1 is the maximum). The conditions noted are these: HepG2 Attagene TRANS GAL4 internal marker reporter. The procedure, abridged:
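Background-control readout: GAL4-UAS reporter transcript in transiently transfected HepG2 cells after 24 h compound exposure. Measured by RT-PCR, 6-FAM primer extension, HpaI digest and capillary electrophoresis; gain-of-signal fit versus DMSO.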

Assay [6] in a line: ATG_M_06_TRANS: Attagene TRANS-FACTORIAL HepG2 Assay for M06 Transcription Factor (Internal Marker) (AID 2282983; active means hit-call score of the fitted dose curve at least 0.9, where 1 is the maximum;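 on AC50: potency for rise in reporter mRNA above DMSO baseline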). The conditions noted are these: HepG2 Attagene TRANS M06 internal marker reporter. The procedure, abridged: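 mRNA levels of a reporter transcript, quantified as FAM fluorescence on capillary electrophoresis, served as readout. HepG2 cells expressing exogenous GAL4-chimera reporter constructs were exposed for 24 h. Gain of signal over DMSO was evaluated.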

Assay [7] in a line: ATG_M_32_TRANS: Attagene TRANS-FACTORIAL HepG2 Assay for M32 Transcription Factor (Internal Marker) (AID 2282984; active means hit-call score of the fitted dose curve at least 0.9, where 1 is the maximum). The note with it: HepG2 Attagene TRANS M32 internal marker reporter. The procedure, abridged: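 Internal-marker readout from a multiplexed transcription reporter panel. HepG2 cells were transfected with GAL4-UAS reporter units, treated 24 hours, and reporter transcript levels determined by fluorescence after RT-PCR and capillary separation.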

Assay [8] deals with Nuclear receptor subfamily 4 group A member 2 (Homo sapiens) (UniProt P43354). The assay can be described thus: ATG_NURR1_TRANS: Attagene TRANS-FACTORIAL HepG2 Assay for human Nuclear Receptor Related Protein 1 (NURR1) (AID 2282985; active means hit-call score of the fitted dose curve at least 0.9, where 1 is the maximum). The note with it: HepG2 Attagene TRANS reporter, mRNA readout. An outline of the steps:
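Endpoint: reporter mRNA increase relative to DMSO. HepG2 cells transfected with reporter units, treated 24 h; RNA processed by RT-PCR, labelling, HpaI digestion and capillary electrophoresis.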

For assay [9], the target named is Transcriptional activator Myb (Homo sapiens) (UniProt P10242). The assay can be described thus: ATG_Myb_CIS: Attagene CIS-FACTORIAL HepG2 Assay for human Myeloblastosis (Myb) Proto-Oncogene Transcription Factor (AID 2282986). The conditions noted are these: HepG2 Attagene CIS-FACTORIAL Myb reporter transcription; actives raise or lower the signal. An outline of the steps:
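Endogenous transcription factor activity at a Myb-responsive cis element is reported in human liver HepG2 cells after 24 h chemical treatment. Reporter mRNA is detected by RT-PCR and capillary electrophoresis fluorescence, with DMSO as baseline.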

For assay [10], the target named is Nuclear respiratory factor 1 (Homo sapiens) (UniProt Q16656). The assay is described as follows: ATG_NRF1_CIS: Attagene CIS-FACTORIAL HepG2 Assay for human Nuclear Respiratory Factor 1 (NRF1) Orphan Gene (AID 2282987). The note with it: HepG2 NRF1 cis-element reporter, Attagene multiplex; actives raise or lower the signal. The procedure, abridged: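 Human hepatoma HepG2 cells carrying transfected promoter-regulated reporter units were incubated with test chemicals for 24 h. Reporter transcripts were measured by RT-PCR plus capillary electrophoresis, and endpoints derived by bidirectional fitting with DMSO as baseline.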

Assay [11] concerns the target X-box-binding protein 1 (Homo sapiens) (UniProt P17861). The assay can be described thus: ATG_Xbp1_CIS: Attagene CIS-FACTORIAL HepG2 Assay for human X-box Binding Protein 1 (XBP1) (AID 2282972). The note with it: HepG2 XBP1 cis-element reporter, Attagene multiplex; actives raise or lower the signal. An outline of the steps: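 Multiplexed cis-reporter readout in transfected HepG2 liver cells. Exposure lasted 24 hours. Activity in either direction was fitted against DMSO as negative control and baseline.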

Assay [12] addresses Glucocorticoid receptor (Homo sapiens) (UniProt P04150). The assay is described as follows: ATG_GR_TRANS: Attagene TRANS-FACTORIAL HepG2 Assay for human Glucocorticoid Receptor (GR) (AID 2282978; active means hit-call score of the fitted dose curve at least 0.9, where 1 is the maximum;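 further: activators score as hits since higher reporter transcript over DMSO is fitted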). The conditions noted are these: HepG2 Attagene TRANS GR reporter, mRNA transcription. The procedure, abridged:
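Multiplexed TRANS reporter system, HepG2; 24 h exposure; RNA → oligo(dT) RT → reporter-specific PCR → 6-FAM primer extension → HpaI cut → CE fluorescence. Gain-of-signal vs DMSO.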

Assay [13] addresses Bile acid receptor (Homo sapiens) (UniProt Q96RI1). The assay is described as follows: ATG_FXR_TRANS: Attagene TRANS-FACTORIAL HepG2 Assay for Farnesoid X Receptor (FXR) (AID 2282979; active means hit-call score of the fitted dose curve at least 0.9, where 1 is the maximum;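 further: hits raise reporter mRNA above DMSO so AC50 marks FXR activation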). The note with it: HepG2 Attagene TRANS FXR-GAL4 reporter transcription. An outline of the steps: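 HepG2 cells were transiently transfected with GAL4-UAS reporters driven by chimeric NR-Gal4 proteins and dosed for 24 h. Reporter mRNA was quantified by RT-PCR, fluorescent labelling, HpaI digestion and capillary electrophoresis, with gain of signal scored versus DMSO.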

In assay [14] the target is Oxysterols receptor LXR-alpha (Homo sapiens) (UniProt Q13133). The assay can be described thus: ATG_LXRa_TRANS: Attagene TRANS-FACTORIAL HepG2 Assay for human Liver X Receptor alpha (LXRa) (AID 2282980; active means hit-call score of the fitted dose curve at least 0.9, where 1 is the maximum). The note with it: HepG2 Attagene TRANS reporter, LXRa transactivation. An outline of the steps: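 HepG2 cells transiently transfected with GAL4-UAS reporter units for chimeric NR-Gal4 proteins, exposed to chemicals for 24 h. Reporter mRNA quantified by RT-PCR and capillary electrophoresis; gain of signal fitted relative to DMSO.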

The target in assay [15] is Oxysterols receptor LXR-beta (Homo sapiens) (UniProt P55055). The assay can be described thus: ATG_LXRb_TRANS: Attagene TRANS-FACTORIAL HepG2 Assay for human Liver X Receptor beta (LXRb) (AID 2282981; active means hit-call score of the fitted dose curve at least 0.9, where 1 is the maximum). The conditions noted are these: HepG2 Attagene TRANS GAL4-LXRb reporter, mRNA. An outline of the steps:
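Multiplexed reporter assay, HepG2, 24 h dosing. Fluorescence of labelled RT-PCR products after capillary electrophoresis gives transcript level; positive fitting direction relative to DMSO.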

Assay [16] has as its target Hepatocyte nuclear factor 4-alpha (Homo sapiens) (UniProt P41235). The assay can be described thus: ATG_HNF4a_TRANS: Attagene TRANS-FACTORIAL HepG2 Assay for human Hepatocyte Nuclear Factor 4 alpha (HNF4a) (AID 2282982; active means hit-call score of the fitted dose curve at least 0.9, where 1 is the maximum). The conditions noted are these: HepG2 HNF4a transactivation reporter, mRNA readout. An outline of the steps: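 Endpoint reflects transcriptional activation of a GAL4-UAS reporter by an HNF4a-GAL4 chimera in transfected HepG2 cells, 24 h post-dosing. Fluorescence from RT-PCR products separated by capillary electrophoresis; DMSO baseline.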

For assay [17], the target named is Estrogen-related receptor gamma (Homo sapiens) (UniProt P62508). The assay is described as follows: ATG_ERRg_TRANS: Attagene TRANS-FACTORIAL HepG2 Assay for human Estrogen-Related Receptor gamma (ERRg) (AID 2282977; active means hit-call score of the fitted dose curve at least 0.9, where 1 is the maximum;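 further: hits increase reporter signal over DMSO so potencies reflect activators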). The conditions noted are these: HepG2 Attagene TRANS reporter, ERRg transactivation. The procedure, abridged: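 Exogenous NR-Gal4 chimera activity measured as reporter transcript induction after 24 h in transiently transfected HepG2 cells. RNA reverse-transcribed, PCR-amplified, 6-FAM-labelled and resolved by capillary electrophoresis; increase over DMSO baseline.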

Records with an inconclusive call do not appear. Calls of active or inactive are those of the source. How the source made its calls, unless noted: active means hit-call score of the fitted dose curve at least 0.9, where 1 is the maximum; inactive means score below 0.9.

Sequence of Hepatocyte nuclear factor 4-alpha (Homo sapiens) (P41235 whole entry, looked up, the tested form may be a part): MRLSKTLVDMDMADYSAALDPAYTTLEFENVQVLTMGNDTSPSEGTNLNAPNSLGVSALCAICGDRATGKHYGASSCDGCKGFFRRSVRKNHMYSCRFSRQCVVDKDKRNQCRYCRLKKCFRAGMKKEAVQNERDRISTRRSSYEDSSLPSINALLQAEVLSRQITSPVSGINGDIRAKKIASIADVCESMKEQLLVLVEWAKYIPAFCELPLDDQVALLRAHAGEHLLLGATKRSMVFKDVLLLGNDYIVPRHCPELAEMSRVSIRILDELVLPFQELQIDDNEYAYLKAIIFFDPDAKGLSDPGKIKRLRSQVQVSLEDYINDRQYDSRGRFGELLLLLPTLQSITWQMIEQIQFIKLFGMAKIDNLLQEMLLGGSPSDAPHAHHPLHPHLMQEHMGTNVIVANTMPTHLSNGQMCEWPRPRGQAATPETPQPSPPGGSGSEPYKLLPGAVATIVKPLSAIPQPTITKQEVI
Sequence of Oxysterols receptor LXR-beta (Homo sapiens) (P55055 whole entry, looked up, the tested form may be a part): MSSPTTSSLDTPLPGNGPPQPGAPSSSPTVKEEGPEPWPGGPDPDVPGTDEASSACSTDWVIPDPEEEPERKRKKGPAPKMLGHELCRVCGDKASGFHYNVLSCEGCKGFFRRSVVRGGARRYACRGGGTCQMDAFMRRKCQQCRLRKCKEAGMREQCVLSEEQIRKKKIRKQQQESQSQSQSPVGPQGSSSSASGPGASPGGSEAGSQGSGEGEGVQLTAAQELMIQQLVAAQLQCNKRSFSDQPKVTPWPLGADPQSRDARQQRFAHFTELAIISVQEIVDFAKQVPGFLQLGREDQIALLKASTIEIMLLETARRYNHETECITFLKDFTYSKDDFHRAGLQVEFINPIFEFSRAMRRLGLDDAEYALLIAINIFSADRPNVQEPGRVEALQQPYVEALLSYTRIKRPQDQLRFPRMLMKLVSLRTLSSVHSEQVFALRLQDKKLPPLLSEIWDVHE
Sequence of Nuclear receptor subfamily 4 group A member 2 (Homo sapiens) (P43354 whole entry, looked up): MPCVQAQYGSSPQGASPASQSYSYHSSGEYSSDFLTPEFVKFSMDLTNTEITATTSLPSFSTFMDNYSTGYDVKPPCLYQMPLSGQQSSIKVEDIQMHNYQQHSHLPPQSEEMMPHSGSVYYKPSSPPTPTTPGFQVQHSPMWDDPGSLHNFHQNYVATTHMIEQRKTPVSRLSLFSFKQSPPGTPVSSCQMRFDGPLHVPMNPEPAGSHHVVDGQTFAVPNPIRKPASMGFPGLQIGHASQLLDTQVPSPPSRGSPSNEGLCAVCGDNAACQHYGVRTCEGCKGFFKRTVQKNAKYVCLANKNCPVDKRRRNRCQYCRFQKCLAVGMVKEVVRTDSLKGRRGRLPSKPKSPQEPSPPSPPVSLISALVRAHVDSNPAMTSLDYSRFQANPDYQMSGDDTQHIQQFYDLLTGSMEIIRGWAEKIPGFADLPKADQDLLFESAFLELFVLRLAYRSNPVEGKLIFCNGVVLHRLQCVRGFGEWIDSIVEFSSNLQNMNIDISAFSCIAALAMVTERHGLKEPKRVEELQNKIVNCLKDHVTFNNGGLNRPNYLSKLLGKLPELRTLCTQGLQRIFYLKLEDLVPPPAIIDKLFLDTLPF
Sequence of X-box-binding protein 1 (Homo sapiens) (P17861 whole entry, looked up): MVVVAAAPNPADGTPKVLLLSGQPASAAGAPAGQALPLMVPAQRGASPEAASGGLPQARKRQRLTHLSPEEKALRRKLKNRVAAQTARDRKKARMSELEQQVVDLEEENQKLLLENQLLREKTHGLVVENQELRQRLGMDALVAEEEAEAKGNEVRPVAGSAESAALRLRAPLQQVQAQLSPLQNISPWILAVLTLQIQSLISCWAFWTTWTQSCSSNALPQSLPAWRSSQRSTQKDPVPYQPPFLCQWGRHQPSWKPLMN
Sequence of Nuclear respiratory factor 1 (Homo sapiens) (Q16656 whole entry, looked up): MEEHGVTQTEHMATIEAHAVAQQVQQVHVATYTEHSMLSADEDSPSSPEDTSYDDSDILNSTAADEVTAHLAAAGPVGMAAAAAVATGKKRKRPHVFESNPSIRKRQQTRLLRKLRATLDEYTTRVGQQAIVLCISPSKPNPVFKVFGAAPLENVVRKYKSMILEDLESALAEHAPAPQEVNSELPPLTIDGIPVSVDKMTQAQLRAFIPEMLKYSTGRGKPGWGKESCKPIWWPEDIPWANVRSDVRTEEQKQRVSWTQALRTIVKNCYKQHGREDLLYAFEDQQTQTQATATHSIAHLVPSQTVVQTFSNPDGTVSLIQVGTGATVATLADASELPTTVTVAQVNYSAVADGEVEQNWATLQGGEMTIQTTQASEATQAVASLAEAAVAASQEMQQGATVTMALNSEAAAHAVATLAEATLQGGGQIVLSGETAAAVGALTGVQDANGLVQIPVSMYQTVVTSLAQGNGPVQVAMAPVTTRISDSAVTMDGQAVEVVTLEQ
Sequence of Transcriptional activator Myb (Homo sapiens) (P10242 whole entry, looked up): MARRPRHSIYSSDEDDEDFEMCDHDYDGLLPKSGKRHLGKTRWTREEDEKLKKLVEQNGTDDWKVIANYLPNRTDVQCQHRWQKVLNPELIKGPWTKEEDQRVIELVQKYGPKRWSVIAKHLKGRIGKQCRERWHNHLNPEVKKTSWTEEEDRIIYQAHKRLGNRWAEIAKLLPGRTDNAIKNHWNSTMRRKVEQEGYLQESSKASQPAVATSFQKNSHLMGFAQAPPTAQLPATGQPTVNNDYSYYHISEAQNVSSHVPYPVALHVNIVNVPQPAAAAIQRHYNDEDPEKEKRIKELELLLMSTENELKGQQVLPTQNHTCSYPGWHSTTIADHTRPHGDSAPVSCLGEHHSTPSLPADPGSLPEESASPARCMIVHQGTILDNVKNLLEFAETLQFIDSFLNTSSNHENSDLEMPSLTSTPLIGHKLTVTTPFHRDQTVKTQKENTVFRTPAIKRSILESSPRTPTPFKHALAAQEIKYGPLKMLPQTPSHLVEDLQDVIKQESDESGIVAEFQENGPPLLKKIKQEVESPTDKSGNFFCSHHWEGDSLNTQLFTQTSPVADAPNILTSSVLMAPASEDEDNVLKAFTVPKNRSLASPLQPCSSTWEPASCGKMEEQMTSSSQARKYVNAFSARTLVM
Sequence of Bile acid receptor (Homo sapiens) (Q96RI1 whole entry, looked up, the tested form may be a part): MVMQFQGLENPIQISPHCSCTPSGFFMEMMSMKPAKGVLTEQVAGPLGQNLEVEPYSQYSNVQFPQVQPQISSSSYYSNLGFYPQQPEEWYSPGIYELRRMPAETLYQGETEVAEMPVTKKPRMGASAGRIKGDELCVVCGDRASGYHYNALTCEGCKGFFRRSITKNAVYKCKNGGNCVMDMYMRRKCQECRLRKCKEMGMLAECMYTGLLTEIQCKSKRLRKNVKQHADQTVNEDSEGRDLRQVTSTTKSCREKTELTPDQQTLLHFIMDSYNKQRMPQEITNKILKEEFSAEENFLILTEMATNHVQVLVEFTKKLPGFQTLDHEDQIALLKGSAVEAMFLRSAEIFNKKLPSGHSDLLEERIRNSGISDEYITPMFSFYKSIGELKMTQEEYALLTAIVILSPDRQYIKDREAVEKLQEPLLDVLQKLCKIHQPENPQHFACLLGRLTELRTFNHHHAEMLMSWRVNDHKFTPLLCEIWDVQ
Sequence of Glucocorticoid receptor (Homo sapiens) (P04150 whole entry, looked up): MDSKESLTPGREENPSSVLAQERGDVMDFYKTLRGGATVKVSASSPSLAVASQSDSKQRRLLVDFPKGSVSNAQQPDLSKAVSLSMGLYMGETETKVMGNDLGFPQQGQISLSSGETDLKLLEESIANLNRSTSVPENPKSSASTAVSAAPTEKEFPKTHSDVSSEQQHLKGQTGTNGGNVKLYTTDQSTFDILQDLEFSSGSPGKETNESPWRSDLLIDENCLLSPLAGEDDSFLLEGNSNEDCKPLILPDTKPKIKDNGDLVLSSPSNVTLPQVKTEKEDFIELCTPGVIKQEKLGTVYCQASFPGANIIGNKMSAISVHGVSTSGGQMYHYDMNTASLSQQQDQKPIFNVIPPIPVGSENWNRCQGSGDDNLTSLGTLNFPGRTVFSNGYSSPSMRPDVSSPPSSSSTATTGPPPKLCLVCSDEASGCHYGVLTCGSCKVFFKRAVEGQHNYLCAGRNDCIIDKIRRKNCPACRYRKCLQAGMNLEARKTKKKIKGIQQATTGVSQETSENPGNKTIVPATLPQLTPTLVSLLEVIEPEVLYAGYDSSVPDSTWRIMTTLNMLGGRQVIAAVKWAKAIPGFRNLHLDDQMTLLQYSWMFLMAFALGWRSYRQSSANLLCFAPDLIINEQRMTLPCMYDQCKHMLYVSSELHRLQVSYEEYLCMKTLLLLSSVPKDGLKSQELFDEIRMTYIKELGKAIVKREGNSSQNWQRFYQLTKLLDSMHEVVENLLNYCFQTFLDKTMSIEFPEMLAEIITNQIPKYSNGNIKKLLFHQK
Sequence of Oxysterols receptor LXR-alpha (Homo sapiens) (Q13133 whole entry, looked up, the tested form may be a part): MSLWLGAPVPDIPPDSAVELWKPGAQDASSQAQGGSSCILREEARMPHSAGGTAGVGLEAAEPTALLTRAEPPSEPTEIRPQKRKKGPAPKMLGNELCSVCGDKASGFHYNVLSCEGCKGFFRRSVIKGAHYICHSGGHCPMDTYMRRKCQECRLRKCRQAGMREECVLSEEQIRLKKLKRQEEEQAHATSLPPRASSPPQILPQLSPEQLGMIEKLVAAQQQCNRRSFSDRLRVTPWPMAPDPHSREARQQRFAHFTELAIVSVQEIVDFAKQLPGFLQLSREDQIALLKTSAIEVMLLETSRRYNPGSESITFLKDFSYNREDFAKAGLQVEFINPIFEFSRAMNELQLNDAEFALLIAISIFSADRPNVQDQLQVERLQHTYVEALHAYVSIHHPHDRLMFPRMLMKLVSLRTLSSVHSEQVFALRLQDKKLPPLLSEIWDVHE

In the case of `CCOC(=O)[C@H](C)O`, the outcome in [1], in [2], in [3], in [4], in assay [5] and in assay [6] was inactive. Also, the compound was called inactive in assay [7], in [8], in assay [9] and in assay [10].
`CC(C)c1ccc2c(c1)CC[C@H]1[C@](C)(CN)CCC[C@]21C`: the call in assay [1], in assay [2], in assay [12], in assay [13], in [14] and in [15] was inactive. Besides, the result in assay [16], in assay [8], in [9] and in [10] was inactive. The AC50 in [3] is 5.66 µM (active); in assay [11], 5.24 µM (active); in [6] it was 5.45 µM (active).
With `O=C1C=CC(=O)O1`, the compound was classed as inactive in assay [1], in [2], in assay [3], in assay [13], in [14] and in assay [16]. The call in [6], in assay [7], in [9] and in assay [10] was inactive.
With `O=C(Cl)c1cc(C(=O)Cl)cc(C(=O)Cl)c1`, the outcome in assay [1], in assay [11], in assay [13], in assay [6], in assay [7] and in assay [10] was inactive. Also, the AC50 in [2] was 132 µM (active); in assay [3], 46 µM (active).
Consider `NC(CO)(CO)CO`, for which the compound was classed as inactive in [1], in assay [2], in [3], in assay [11], in assay [12] and in assay [15]. The compound was called inactive in assay [16], in [6], in [7], in assay [8], in assay [9] and in assay [10].
For `CCCCC(CC)COCC1CO1` (stereo not drawn), the outcome in assay [1], in assay [2], in [3], in assay [5], in assay [17] and in assay [12] was inactive. Moreover, the outcome in assay [16], in [6], in assay [7], in assay [9] and in assay [10] was inactive.
`c1ccc(CNCc2ccccc2)cc1`: the compound was classed as inactive in assay [1], in [2], in [3], in assay [11], in assay [5] and in [15]. For the same compound, the outcome in assay [6], in [9] and in assay [10] was inactive.

In general, AC50 refers to the concentration giving half of the maximal activity seen.

These data come from PubChem BioAssay (EPA / NIEHS).
